Our source for the binding signal values is publication PMC7862700, “An all-to-all approach to the identification of sequence-specific readers for epigenetic DNA modifications on cytosine”.

What all share (assay): DAPPL (digital affinity profiling via proximity ligation, sequencing); 10 mM Tris-HCl pH 7.5, 50 mM NaCl, 1 mM DTT, 4% glycerol, room temperature, 30 min; GST-TFs on glutathione beads, 16-mer random dsDNA library, 0.1% formaldehyde crosslink after washing; high values mean tight binding
Holding throughout (conditions): protein: recombinant; tags: N-terminal GST; dsDNA, one strand shown

One test deals with T1, FLI1 (Homo sapiens, UniProt Q01543 1-452).
T1 sequence: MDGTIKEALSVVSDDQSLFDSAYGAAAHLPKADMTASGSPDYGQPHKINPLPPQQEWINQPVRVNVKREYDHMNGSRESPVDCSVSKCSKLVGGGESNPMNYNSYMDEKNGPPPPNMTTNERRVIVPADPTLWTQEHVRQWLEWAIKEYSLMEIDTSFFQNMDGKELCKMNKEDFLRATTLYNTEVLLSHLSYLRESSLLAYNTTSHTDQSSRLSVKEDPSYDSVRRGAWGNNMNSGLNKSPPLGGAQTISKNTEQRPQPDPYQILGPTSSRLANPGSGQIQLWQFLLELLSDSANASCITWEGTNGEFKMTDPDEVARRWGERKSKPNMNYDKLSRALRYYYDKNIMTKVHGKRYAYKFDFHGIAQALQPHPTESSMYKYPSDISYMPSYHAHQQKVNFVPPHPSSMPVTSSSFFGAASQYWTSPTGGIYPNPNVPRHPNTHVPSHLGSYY
The method, boiled down: (§1)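 Beads coated with glutathione captured GST-fused human transcription factors that had been expressed in yeast, and the factors were then given DNA barcodes and pooled with a tag-only sample. The pools were incubated with 200 nmole of a random double-stranded 16-mer DNA library in Tris/NaCl/DTT/glycerol buffer for 30 min at room temperature, washed, crosslinked with 0.1% formaldehyde and proximity-ligated with BsaI/T4 ligase at 37 °C for 1 h. PCR amplification and Illumina NextSeq500 sequencing came last. Binding signal is each hexamer's read frequency for a factor divided by its frequency for the tag-only sample.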

The target of another test is T2, ELK1 (Homo sapiens, UniProt P19419 1-428).
T2 sequence: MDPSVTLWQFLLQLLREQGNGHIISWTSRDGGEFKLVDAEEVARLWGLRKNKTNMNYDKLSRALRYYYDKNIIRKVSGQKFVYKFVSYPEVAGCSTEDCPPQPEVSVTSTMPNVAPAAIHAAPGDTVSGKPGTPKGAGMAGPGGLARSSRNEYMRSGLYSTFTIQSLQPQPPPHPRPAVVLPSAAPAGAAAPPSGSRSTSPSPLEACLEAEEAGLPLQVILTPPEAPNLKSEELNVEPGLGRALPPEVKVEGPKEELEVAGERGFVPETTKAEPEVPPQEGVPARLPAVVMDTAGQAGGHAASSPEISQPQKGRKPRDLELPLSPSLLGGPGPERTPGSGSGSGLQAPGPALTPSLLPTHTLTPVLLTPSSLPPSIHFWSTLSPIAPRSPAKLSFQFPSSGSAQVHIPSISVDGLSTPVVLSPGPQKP
The method, boiled down: as §1

The target of another test is T3, GABPA (Homo sapiens, UniProt Q06546 1-454).
T3 sequence: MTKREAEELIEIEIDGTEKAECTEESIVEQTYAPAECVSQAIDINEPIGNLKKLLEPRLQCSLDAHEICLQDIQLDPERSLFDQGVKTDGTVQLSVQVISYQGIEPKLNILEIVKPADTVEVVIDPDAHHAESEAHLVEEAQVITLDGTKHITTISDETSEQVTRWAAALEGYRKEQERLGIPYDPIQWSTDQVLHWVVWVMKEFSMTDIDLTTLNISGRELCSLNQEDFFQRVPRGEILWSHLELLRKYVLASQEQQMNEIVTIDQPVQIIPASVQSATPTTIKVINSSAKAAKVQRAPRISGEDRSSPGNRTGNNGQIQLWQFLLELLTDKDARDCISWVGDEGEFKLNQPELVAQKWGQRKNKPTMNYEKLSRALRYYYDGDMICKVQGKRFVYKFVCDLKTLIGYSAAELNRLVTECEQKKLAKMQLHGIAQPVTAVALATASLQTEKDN
An outline of the steps:
as §1

A further test addresses T4, ERG (Homo sapiens, UniProt P11308 1-479).
T4 sequence: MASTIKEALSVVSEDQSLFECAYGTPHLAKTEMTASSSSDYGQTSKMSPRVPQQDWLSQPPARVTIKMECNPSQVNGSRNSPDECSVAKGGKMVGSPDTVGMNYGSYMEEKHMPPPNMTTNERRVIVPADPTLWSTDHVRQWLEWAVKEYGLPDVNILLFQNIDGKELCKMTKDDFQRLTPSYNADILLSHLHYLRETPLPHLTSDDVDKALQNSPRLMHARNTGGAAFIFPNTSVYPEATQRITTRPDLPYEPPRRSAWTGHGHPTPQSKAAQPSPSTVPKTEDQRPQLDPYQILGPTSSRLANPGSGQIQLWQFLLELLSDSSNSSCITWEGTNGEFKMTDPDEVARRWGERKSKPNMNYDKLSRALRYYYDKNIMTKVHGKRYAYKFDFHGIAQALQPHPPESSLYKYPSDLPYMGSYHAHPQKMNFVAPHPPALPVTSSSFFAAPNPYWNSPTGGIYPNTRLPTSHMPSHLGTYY
The method, boiled down: as §1

The target of a further test is ELF1 (Homo sapiens, UniProt P32519 1-619). An outline of the steps:
as §1

The target of another test is T5, EHF (Homo sapiens, UniProt Q9NZC4 1-300).
T5 sequence: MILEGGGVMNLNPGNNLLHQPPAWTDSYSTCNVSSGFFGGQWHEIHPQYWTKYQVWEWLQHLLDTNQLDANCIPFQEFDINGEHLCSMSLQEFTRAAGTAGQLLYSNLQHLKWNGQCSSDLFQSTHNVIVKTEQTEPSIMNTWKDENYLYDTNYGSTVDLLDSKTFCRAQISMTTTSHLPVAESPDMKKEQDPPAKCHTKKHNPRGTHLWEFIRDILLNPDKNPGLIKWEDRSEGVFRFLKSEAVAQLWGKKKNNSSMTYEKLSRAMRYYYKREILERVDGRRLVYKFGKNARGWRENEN
The method, boiled down:
as §1

Another test deals with SPI1 (Homo sapiens, UniProt P17947 1-270). The method, boiled down:
as §1

In another test the target is T6, ELK3 (Homo sapiens, UniProt P41970 1-407).
T6 sequence: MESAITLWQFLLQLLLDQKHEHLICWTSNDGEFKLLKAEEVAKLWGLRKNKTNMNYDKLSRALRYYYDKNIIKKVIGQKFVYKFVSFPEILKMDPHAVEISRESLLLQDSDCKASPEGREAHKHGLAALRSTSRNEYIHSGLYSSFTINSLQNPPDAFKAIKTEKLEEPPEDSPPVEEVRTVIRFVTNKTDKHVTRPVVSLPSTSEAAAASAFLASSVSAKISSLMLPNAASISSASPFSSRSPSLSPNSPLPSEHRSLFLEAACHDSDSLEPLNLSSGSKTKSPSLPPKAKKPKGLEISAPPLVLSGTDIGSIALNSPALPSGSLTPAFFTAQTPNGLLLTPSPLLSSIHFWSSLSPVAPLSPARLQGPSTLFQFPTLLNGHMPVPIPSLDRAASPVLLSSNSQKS
An outline of the steps: as §1

In the next test the target is T7, FEV (Homo sapiens, UniProt Q99581 1-238).
T7 sequence: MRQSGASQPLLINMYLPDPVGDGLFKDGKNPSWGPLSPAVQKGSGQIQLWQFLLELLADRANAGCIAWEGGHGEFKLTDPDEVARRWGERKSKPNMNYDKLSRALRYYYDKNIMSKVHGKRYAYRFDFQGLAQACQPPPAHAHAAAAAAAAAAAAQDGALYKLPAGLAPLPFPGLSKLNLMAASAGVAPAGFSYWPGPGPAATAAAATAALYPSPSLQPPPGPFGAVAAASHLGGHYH
An outline of the steps: as §1

A further test concerns the target ETV5 (Homo sapiens, UniProt P41161 1-510). The method, boiled down:
as §1

A further test addresses ELF4 (Homo sapiens, UniProt Q99607 1-663). The method, boiled down: as §1
For a further test, the target named is ETV1 (Homo sapiens, UniProt P50549 1-477). An outline of the steps: as §1
Chain of ETV1 (P50549 whole entry): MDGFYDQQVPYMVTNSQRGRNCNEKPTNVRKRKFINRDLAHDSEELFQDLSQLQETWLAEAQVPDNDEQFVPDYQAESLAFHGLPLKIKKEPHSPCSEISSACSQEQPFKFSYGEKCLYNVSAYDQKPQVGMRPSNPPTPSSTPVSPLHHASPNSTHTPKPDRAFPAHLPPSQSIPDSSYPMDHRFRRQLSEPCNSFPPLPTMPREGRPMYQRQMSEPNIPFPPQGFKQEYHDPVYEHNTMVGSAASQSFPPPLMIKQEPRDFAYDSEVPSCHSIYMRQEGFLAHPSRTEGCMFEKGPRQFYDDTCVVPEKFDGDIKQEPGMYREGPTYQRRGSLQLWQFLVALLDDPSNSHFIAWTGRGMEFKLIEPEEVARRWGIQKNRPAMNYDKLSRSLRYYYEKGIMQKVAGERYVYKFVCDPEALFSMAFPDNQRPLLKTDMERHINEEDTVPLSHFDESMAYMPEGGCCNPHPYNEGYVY
A further test has as its target T8, ERF (Homo sapiens, UniProt P50548 1-548).
T8 sequence: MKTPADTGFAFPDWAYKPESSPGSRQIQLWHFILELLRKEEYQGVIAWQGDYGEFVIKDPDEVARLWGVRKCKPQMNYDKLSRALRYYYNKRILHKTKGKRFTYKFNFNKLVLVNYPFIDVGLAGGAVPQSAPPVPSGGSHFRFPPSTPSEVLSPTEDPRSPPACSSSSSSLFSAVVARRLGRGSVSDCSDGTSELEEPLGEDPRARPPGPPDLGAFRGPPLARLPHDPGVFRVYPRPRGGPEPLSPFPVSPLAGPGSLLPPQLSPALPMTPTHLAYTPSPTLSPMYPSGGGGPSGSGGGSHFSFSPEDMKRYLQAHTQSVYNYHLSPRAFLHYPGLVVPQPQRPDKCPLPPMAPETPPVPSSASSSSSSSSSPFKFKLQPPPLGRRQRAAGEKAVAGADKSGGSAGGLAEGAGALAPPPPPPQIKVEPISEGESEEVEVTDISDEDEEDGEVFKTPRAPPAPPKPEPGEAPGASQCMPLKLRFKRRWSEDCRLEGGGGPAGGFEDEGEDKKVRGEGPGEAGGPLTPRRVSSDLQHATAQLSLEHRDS
An outline of the steps: as §1

The target of the next test is T9, ETV3L (Homo sapiens, UniProt Q6ZN32 1-361).
T9 sequence: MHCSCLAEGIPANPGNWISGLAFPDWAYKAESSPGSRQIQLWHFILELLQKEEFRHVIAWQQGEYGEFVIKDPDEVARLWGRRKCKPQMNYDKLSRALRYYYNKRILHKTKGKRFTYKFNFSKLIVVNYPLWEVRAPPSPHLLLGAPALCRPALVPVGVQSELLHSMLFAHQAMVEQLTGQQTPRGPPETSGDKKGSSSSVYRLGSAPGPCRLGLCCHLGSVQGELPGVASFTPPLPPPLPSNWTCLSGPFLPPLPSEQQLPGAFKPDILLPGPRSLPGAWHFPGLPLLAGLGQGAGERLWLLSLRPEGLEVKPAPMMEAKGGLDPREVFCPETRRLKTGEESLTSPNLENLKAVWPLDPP
The method, boiled down:
as §1

A further test deals with T10, ETS2 (Homo sapiens, UniProt P15036 1-469).
T10 sequence: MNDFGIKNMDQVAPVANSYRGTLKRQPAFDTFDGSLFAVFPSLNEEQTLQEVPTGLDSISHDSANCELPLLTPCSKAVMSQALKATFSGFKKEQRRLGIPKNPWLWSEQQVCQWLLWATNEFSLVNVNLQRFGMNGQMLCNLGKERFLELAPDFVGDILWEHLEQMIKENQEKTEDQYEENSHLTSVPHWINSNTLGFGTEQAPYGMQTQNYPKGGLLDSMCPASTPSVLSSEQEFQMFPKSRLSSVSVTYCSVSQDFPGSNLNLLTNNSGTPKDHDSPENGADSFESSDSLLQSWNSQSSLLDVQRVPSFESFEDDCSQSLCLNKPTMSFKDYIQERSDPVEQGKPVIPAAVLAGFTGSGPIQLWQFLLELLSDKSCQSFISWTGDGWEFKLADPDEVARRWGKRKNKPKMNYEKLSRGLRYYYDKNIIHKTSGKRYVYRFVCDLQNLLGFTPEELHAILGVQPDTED
The method, boiled down: as §1

The next test addresses T11, ELF5 (Homo sapiens, UniProt Q9UKW6-2 1-255).
T11 sequence: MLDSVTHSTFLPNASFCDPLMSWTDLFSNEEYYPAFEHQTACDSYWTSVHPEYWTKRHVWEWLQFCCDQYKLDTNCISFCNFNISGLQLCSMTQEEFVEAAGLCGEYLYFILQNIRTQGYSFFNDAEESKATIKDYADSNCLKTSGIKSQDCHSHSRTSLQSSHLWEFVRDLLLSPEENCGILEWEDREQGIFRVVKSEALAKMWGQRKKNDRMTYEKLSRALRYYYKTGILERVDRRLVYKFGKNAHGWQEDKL
The method, boiled down: as §1

A further test concerns the target T12, ETV3 (Homo sapiens, UniProt P41162-2 1-143).
T12 sequence: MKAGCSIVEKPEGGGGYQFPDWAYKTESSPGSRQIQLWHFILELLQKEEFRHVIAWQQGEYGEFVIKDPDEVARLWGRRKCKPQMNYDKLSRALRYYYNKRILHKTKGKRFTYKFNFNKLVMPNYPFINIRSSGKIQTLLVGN
The method, boiled down:
as §1

For another test, the target named is ETV6 (Homo sapiens, UniProt P41212 1-452). The method, boiled down:
as §1

Chain of ELF1 (P32519 whole entry): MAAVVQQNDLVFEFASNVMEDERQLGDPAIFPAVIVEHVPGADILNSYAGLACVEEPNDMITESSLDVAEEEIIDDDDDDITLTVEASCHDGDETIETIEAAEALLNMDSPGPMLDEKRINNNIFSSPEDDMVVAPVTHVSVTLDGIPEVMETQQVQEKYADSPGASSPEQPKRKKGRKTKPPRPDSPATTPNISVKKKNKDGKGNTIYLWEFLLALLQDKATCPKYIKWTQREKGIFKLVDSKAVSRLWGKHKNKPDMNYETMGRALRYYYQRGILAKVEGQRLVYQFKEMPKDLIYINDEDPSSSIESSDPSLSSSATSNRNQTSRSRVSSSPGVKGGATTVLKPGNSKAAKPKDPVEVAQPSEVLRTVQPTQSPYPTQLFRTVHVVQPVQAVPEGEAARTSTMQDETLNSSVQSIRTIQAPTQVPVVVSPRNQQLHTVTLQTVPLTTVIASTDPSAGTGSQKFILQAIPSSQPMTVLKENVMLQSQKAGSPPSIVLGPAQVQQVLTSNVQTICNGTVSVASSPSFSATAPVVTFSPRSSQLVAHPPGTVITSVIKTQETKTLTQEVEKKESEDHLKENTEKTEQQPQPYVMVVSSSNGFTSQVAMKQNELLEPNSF
Chain of ELF4 (Q99607 whole entry): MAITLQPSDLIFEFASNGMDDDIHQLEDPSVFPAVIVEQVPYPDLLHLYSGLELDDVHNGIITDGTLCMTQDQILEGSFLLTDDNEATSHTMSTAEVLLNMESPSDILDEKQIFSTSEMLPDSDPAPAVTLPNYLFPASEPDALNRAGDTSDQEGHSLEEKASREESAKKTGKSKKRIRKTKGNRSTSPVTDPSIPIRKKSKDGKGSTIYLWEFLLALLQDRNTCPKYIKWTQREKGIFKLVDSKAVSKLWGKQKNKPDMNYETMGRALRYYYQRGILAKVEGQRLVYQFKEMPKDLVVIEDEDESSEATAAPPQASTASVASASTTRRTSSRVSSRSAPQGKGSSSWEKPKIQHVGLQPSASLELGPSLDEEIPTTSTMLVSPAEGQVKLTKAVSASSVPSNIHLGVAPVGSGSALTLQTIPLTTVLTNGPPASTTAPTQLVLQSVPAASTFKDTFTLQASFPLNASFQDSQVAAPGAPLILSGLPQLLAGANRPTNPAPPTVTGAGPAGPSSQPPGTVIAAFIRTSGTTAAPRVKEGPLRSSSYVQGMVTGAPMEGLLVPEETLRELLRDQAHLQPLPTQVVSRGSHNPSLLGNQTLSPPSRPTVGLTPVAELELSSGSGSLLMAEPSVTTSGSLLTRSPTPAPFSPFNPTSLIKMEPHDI
Chain of ETV6 (P41212 whole entry): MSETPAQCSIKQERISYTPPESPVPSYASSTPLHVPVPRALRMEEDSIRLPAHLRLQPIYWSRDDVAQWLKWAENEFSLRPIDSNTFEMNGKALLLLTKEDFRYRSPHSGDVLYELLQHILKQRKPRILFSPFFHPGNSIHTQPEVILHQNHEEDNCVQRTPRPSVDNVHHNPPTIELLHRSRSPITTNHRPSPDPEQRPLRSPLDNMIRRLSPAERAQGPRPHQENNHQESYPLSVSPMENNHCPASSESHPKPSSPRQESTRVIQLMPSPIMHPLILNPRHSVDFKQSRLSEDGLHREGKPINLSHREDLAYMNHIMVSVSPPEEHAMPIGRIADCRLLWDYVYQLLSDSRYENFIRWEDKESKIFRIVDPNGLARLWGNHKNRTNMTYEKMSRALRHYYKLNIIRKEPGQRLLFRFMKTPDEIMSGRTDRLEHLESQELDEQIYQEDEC
Chain of ETV5 (P41161 whole entry): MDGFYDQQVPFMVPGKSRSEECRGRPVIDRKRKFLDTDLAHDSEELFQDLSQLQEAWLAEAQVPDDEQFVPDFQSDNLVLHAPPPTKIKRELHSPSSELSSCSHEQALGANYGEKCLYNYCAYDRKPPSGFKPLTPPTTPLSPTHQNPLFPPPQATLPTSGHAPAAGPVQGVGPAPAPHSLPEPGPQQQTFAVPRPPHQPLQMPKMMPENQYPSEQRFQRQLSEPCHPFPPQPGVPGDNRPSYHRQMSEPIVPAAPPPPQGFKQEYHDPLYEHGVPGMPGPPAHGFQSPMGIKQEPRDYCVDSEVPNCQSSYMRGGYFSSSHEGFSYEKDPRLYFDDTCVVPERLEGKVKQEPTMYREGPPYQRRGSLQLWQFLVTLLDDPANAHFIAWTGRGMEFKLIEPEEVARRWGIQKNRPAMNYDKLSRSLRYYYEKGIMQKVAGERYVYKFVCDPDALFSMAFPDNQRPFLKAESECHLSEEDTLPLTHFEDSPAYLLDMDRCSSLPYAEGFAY

Regarding CACATG, the binding signal is 1.18 fold enrichment (6-mer frequency, TF over GST control) in the test with FLI1; 1.1 fold enrichment (6-mer frequency, TF over GST control) with ELK1; 1.07 fold enrichment (6-mer frequency, TF over GST control) with GABPA; 1.07 fold enrichment (6-mer frequency, TF over GST control) with ERG; 1.16 fold enrichment (6-mer frequency, TF over GST control) with ELF1; 1.16 fold enrichment (6-mer frequency, TF over GST control) with EHF. Moreover, the binding signal in the test with SPI1 was 1.11 fold enrichment (6-mer frequency, TF over GST control); in the test with ELK3, 1.14 fold enrichment (6-mer frequency, TF over GST control); in the test with FEV it was 1.11 fold enrichment (6-mer frequency, TF over GST control); in the test with ETV5, 1.1 fold enrichment (6-mer frequency, TF over GST control); with ELF4, 1.09 fold enrichment (6-mer frequency, TF over GST control); with ETV1 it was 1.1 fold enrichment (6-mer frequency, TF over GST control). Moreover, the binding signal is 1.12 fold enrichment (6-mer frequency, TF over GST control) with ERF; 1.03 fold enrichment (6-mer frequency, TF over GST control) with ETV3L; 1.11 fold enrichment (6-mer frequency, TF over GST control) in the test with ETS2; 1.02 fold enrichment (6-mer frequency, TF over GST control) with ELF5; 1.07 fold enrichment (6-mer frequency, TF over GST control) in the test with ETV3; 1.06 fold enrichment (6-mer frequency, TF over GST control) with ETV6.
